A short description of test [1]: small molecules captured by biotinylated probe aFSTL3 – biochemical, small-molecule microarray, fluorescence 635/667, stem cell growth factor project, primary screen (AID 1064).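 Also: measures binding of the biotinylated anti-FSTL3 antibody to printed compounds.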 The note with it: higher = more signal.
Test [2] can be described thus: binders from COS7 lysate, DM2A8 probe, primary screen, torsin A project, cell lysate, small-molecule microarray, fluorescence 635/667 (AID 1065). As to conditions: higher = more signal, COS7 lysate expressing mutant human TOR1A.
The nature of test [3]: small molecules captured by biotinylated probe aFGF2 – biochemical, small-molecule microarray, fluorescence 635/667, stem cell growth factor project, primary screen (AID 1067).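 Also: measures binding of biotinylated aFGF2 protein to printed compounds on slides; z-score merges feature fluorescence and signal-to-noise across triplicate slides.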 The note with it: higher = more signal.
Test [4] can be described thus: small molecules captured by biotinylated probe aFGF10 – biochemical, small-molecule microarray, fluorescence 635/667, stem cell growth factor project, primary screen (AID 1071).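 Also: score merges 667 nm spot intensity and signal to noise from triplicate slides.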 As to conditions: higher = more signal.
In test [5] the target is Neurogenic locus notch homolog protein 2 (Homo sapiens) (UniProt Q04721). Description: small molecules binding Notch2 protein – biochemical, small-molecule microarray, 635 nm fluorescence, stem cell growth factors, primary screen (AID 1073). The note with it: higher = more signal.
Test [6] addresses Pro-neuregulin-1, membrane-bound isoform (Homo sapiens) (UniProt Q02297). In words: small molecules binding neuregulin-1 protein – biochemical, small-molecule microarray, fluorescence 635/667, psychiatric disease protein project, primary screen (AID 1075).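 Also: score combines 667 nm spot fluorescence with signal to noise.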 As to conditions: NRG1 binding, 635 nm fluorescence, higher = more signal.
For test [7], the system named is Neuregulin-1 EGF-like domain. Description: small molecules binding NRG1 EGF domain – biochemical, small-molecule microarray, 635 nm fluorescence, primary screen (AID 1081).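 Also: binding of the protein to compounds printed on small-molecule microarray slides.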 The note with it: higher = more signal.
Test [8] is described as follows: FRG1 expression reporter modulators in myotubes – cell-based, C2C12 myotubes, firefly/Renilla luciferase, luminescence, FRG1 inhibition for FSHD, primary screen (AID 1084). As to conditions: FRG1 promoter luciferase, higher = more signal, called active from +8 up or from −8 down.
Test [9] is described as follows: small molecules captured by biotinylated probe aFST – biochemical, small-molecule microarray, fluorescence 635/667, stem cell growth factor project, primary screen (AID 1086).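 Also: score merges 667 nm fluorescence with signal-to-noise of each printed compound spot.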 As to conditions: higher = more signal.
A short description of test [10]: binders of probe aHhip on microarray, primary screen, stem cell growth factor project, biochemical, small-molecule microarray, fluorescence 635/667 (AID 1087).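 Also: score merges spot fluorescence at 667nm with spot signal to noise ratio.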 As to conditions: higher = more signal.
Test [11] deals with PRMT1 (protein arginine N-methyltransferase 1). Description: small molecules binding arginine methyltransferase PRMT1 – biochemical, small-molecule microarray, 635 nm fluorescence, primary screen (AID 1088).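 Also: binding of Prmt1 protein to compounds spotted on small-molecule microarray slides.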 As to conditions: higher = more signal.
Test [12] is described as follows: growth effects on S. cerevisiae YJM789 – YJM789 clinical isolate, OD600, 24 h, basal, primary screen (AID 1089).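 Also: growth of clinical yeast isolate S. cerevisiae YJM 789 seeded 1000 cells per well; test concentration not given here.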 The note with it: higher = more signal, called active from +8 up or from −8 down.
A short description of test [13]: S. pombe growth modifiers, basal conditions – strain 972, OD600, 24 h, no modulator, primary screen (AID 1090).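 Also: basal condition with compound alone and no growth modifier present; test concentration not given here.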 The note with it: S. pombe 972 growth, higher = more signal, called active from +8 up or from −8 down.
Test [14] in a line: budding yeast growth modifiers under rapamycin – strain BY4716, OD600, 96 h, primary screen (AID 1091). Also: test concentration not given here. The note with it: S. cerevisiae BY4716 + rapamycin, higher = more signal, called active from +8 up or from −8 down.
For test [15], the target named is Torsin-1A-interacting protein 2 (Homo sapiens) (UniProt Q8NFQ8). In words: small molecules binding lysate-expressed LULL1 – cell lysate, human LULL1 lysate, 635/667 nm fluorescence, primary screen (AID 1092).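 Also: probe is lysate of COS7 cells overexpressing human LULL1; score merges per-feature 667 nm fluorescence with signal-to-noise.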 As to conditions: small-molecule microarray, hLULL1 lysate binding, 635 nm fluorescence; higher = more signal.
Test [16] can be described thus: optical density change of DRC41 E. coli – strain DRC41, OD650, 24 h, E. coli filamentation project, primary screen (AID 1093).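 Also: MC1000 strain lacking acrAB efflux and sulA so SOS filamentation is blocked; test concentration not given here.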 As to conditions: E. coli DRC41 growth, higher = more signal, called active from +8 up or from −8 down.
A short description of test [17]: probe aLefty2 binding to arrayed compounds – biochemical, biotinylated probe, 635/667 nm fluorescence, primary screen (AID 1094).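 Also: score merges spot fluorescence near 667 nm with spot signal-to-noise ratio.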 The note with it: small-molecule microarray, higher = more signal.
In test [18] the test system is Noggin (protein binding on small-molecule microarray). In words: small molecules binding Noggin protein – biochemical, 635/667 nm fluorescence, primary screen (AID 1095).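 Also: score merges 667 nm feature fluorescence with signal to noise over triplicate slides.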 As to conditions: 635 nm fluorescence, higher = more signal.
Test [19] has as its target Neurogenic locus notch homolog protein 3 (Homo sapiens) (UniProt Q9UM47). In words: small molecules binding NOTCH3 protein – biochemical, 635/667 nm fluorescence, primary screen (AID 1096). As to conditions: small-molecule microarray, 635 nm fluorescence, higher = more signal.
Test [20] is described as follows: probe aEGFR binding to arrayed compounds – biochemical, biotinylated probe, 635/667 nm fluorescence, primary screen (AID 1097).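 Also: probe is a biotinylated anti-EGFR antibody binding compounds printed on slides; score combines fluorescence near 667 nm and signal to noise of each spot.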 As to conditions: small-molecule microarray, higher = more signal.

Activity calls are given as the source filed them.

Sequence of Neurogenic locus notch homolog protein 2 (Homo sapiens) (Q04721 whole entry, looked up, canonical isoform): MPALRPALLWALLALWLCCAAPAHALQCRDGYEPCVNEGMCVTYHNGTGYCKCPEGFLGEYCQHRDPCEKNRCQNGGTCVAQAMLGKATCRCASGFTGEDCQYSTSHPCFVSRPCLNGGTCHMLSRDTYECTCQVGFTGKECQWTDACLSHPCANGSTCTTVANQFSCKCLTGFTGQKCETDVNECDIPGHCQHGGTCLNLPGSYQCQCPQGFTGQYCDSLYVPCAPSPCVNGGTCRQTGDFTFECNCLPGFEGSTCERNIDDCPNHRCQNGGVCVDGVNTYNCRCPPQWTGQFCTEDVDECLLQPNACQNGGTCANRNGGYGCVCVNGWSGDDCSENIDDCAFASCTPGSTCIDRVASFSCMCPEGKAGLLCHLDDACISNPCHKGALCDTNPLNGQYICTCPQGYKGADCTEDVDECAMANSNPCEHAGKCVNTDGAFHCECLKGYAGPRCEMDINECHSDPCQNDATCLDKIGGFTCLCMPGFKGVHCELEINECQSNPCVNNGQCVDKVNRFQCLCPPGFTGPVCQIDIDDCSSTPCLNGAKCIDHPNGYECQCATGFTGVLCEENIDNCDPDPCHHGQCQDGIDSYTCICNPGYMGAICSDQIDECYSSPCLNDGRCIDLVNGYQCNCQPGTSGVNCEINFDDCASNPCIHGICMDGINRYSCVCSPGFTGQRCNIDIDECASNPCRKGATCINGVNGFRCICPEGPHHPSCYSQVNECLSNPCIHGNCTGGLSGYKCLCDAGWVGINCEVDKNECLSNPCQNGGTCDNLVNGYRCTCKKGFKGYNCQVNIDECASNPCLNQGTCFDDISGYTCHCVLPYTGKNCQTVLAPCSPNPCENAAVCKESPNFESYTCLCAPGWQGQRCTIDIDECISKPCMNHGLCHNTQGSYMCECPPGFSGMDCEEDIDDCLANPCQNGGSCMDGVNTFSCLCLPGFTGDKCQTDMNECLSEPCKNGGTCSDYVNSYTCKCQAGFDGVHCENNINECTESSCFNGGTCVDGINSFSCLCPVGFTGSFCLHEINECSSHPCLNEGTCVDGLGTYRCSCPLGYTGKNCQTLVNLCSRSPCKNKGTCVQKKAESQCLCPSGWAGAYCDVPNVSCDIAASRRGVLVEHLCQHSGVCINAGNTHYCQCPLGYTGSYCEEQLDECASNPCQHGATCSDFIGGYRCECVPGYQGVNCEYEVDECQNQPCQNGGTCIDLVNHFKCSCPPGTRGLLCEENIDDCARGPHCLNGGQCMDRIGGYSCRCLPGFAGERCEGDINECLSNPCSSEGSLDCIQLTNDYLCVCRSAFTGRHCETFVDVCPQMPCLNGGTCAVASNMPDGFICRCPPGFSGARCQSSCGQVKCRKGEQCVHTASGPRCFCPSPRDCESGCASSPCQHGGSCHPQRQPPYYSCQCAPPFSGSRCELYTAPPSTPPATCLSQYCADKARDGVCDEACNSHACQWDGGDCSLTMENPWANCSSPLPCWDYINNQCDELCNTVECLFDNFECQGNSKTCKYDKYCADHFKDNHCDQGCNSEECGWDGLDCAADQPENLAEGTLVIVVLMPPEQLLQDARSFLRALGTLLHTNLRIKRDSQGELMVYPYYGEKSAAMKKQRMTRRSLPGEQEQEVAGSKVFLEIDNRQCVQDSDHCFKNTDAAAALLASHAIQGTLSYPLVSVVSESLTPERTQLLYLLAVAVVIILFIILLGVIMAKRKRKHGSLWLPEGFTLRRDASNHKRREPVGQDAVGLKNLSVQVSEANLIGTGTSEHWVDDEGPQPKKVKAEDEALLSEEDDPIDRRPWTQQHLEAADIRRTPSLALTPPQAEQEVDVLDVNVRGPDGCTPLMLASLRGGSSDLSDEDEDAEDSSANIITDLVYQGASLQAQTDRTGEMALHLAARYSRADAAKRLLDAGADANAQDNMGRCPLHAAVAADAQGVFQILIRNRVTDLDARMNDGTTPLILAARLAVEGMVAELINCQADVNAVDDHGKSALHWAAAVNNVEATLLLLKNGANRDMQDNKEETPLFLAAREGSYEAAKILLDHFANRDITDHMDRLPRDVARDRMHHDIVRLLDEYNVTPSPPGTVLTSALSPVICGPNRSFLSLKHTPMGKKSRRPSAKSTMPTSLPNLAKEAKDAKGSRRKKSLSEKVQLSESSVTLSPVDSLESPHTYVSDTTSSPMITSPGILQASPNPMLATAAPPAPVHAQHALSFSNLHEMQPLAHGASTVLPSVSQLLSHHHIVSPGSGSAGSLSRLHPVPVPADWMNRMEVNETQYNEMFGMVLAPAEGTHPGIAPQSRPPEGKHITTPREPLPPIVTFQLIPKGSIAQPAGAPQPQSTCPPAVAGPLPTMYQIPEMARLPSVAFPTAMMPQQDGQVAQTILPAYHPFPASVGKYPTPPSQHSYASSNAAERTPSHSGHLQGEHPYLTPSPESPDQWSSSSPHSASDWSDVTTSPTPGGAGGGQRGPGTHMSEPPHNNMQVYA
Sequence of Neurogenic locus notch homolog protein 3 (Homo sapiens) (Q9UM47 whole entry, looked up): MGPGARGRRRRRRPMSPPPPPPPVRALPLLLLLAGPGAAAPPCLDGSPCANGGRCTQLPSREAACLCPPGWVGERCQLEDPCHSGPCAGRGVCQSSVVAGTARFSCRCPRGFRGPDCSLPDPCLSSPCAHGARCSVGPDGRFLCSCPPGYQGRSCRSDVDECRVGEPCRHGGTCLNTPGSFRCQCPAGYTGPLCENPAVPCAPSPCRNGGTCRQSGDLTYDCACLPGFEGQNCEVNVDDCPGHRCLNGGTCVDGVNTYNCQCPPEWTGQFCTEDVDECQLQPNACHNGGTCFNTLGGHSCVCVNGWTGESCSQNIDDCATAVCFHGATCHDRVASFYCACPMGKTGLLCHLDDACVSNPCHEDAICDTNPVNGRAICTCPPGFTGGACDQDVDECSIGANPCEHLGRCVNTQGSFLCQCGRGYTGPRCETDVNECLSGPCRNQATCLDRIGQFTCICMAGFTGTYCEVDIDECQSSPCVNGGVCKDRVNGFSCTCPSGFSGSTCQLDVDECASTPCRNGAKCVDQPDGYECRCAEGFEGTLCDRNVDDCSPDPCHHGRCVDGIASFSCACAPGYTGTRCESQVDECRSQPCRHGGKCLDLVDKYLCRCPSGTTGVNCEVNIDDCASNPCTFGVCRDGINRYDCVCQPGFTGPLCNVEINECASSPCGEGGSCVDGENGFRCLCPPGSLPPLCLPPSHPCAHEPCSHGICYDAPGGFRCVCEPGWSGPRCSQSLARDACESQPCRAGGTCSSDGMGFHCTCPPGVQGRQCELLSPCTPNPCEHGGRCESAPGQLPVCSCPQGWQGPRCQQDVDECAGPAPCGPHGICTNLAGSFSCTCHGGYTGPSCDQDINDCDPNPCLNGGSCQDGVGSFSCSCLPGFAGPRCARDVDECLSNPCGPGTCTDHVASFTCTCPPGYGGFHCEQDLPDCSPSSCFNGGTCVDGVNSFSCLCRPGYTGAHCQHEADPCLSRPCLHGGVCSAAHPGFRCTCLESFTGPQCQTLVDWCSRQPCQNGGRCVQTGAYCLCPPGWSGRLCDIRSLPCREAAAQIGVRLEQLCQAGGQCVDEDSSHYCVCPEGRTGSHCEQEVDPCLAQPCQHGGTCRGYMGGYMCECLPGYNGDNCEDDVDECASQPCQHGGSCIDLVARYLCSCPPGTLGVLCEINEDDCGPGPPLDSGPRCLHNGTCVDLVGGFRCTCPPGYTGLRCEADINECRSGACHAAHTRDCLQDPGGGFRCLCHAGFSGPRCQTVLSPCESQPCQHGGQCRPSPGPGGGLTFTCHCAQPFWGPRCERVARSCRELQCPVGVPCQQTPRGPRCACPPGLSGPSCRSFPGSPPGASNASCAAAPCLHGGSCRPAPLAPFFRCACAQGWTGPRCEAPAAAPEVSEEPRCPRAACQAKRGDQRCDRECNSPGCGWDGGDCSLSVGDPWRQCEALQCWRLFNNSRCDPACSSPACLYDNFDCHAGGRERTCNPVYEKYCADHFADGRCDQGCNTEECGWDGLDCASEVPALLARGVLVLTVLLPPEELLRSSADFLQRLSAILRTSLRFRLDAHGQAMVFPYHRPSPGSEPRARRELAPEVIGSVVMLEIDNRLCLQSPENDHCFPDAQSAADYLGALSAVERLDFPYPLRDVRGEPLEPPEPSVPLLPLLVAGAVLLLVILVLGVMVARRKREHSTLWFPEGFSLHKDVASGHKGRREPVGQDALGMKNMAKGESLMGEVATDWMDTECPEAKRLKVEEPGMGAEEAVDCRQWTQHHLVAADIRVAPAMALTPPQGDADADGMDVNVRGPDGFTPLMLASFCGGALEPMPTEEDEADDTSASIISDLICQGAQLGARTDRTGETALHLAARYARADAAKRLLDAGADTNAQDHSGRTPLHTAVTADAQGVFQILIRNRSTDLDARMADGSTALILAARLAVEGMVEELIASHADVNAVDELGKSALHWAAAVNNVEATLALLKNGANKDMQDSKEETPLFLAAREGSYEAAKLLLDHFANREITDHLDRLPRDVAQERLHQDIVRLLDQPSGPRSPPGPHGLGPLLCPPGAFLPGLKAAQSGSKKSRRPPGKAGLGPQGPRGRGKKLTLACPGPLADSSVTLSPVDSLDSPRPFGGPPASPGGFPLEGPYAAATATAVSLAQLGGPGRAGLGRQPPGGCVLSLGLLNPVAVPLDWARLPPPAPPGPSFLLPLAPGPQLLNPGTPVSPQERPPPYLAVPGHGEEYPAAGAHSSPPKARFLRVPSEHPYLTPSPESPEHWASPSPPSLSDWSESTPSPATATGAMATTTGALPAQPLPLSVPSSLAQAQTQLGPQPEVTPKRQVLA

In the case of `COC(=O)[C@]1(CCC(=O)OC(C)(C)C)N=C(c2ccc(OCCCO)cc2)O[C@@H]1c1ccccc1CN=[N+]=[N-]`, the composite z-score in [1] is 0.995; in test [2] it was -0.0569; in test [3], -0.0073; in test [4], 0.0301; in [5] it was 0.53; in test [6] it was 0.971. The composite z-score in [7] was 1.14; in test [9], 0.773; in test [10] it was -0.169; in test [11], 1.52; in test [15] it was 2.07; in test [17], 0.271. The composite z-score in test [18] was -0.146; in test [19], 0.51; in test [20] it was 0.124. In addition, the z-score in [8] was -3.06 (inactive); in [12], 0.339 (inactive); in [13], 0.419 (inactive); in [14], 15.2 (active); in test [16], -0.511 (inactive).

Regarding `CC1CC/C=C\[C@H]2OC34C=CCN(C(C)(C)C)C(=O)[C@H]3N(C(C)CO)C(=O)[C@@H]4C2C(=O)O1` (stereo not given in full), the composite z-score in test [1] was 0.101; in [2], -0.702; in test [3], -0.128; in test [4], -0.414; in [5], -1.04; in test [6] it was -0.486. Moreover, the composite z-score in [7] is 0.061; in test [9], -0.39; in test [10] it was -0.0296; in test [11], -0.282; in test [15] it was -0.656; in test [17], -0.207. Moreover, the composite z-score in test [18] was 0.0449; in test [19], -0.454; in test [20] it was -0.27. Also, the z-score in [8] is -0.486 (inactive); in test [12] it was 0.214 (inactive); in test [13] it was -0.538 (inactive); in test [14] it was -0.0168 (inactive); in [16], -0.434 (inactive).

As for `CN(C)C(=O)[C@]1(Cc2ccccc2N=[N+]=[N-])N=C(c2ccc(OCCCO)cc2)O[C@@H]1c1ccccc1N=[N+]=[N-]`, the composite z-score in [1] stood at 0.0009; in test [2], 0.827; in test [3] it was 0.0155; in test [4], 0.183; in test [5], 1.47; in test [6] it was 1.01. For the same molecule, the composite z-score in test [7] came out at 1.26; in [9] it was 1.15; in test [10], 0.0373; in test [11] it was 1.55; in test [15] it was 3.2; in [17], 0.191. In addition, the values for the composite z-score in test [18], in test [19] and in test [20] were 0.923, 1.07 and -0.0111, respectively. Moreover, the z-score in test [8] is -1.74 (inactive); in [12], -2.43 (inactive); in test [13] it was -2.73 (inactive); in test [14], 4.05 (inactive); in test [16] it was 0.799 (inactive).

Consider `CCCC#C[Si](O[C@H](CC)c1cn(Cc2cccc(Cl)c2)nn1)(C(C)C)C(C)C`, for which the composite z-score is -0.468 in test [1]; -0.139 in test [2]; -0.0865 in [3]; 0.85 in test [4]; 0.831 in test [5]; -0.0184 in test [6]. Besides, the composite z-score in test [7] is 1.15; in test [9] it was 0.0751; in test [10] it was -0.137; in test [11], 0.756; in test [15], 1.91; in test [17] it was -0.0068. Further, the composite z-score in test [18] stood at 0.476; in test [19] it was 1.13; in [20], 0.252. The z-score in [8] is 0.414 (inactive); in test [12], -1.19 (inactive); in [13], -9.34 (active); in test [14], -1.52 (inactive); in test [16], 1.5 (inactive).

`C=CCN1C(=O)[C@]2(O[C@H](CCn3cc([C@H](O)c4ccccc4)nn3)[C@@H]([Si](C)(C)c3ccc(OC)cc3)[C@@H]2C)c2ccccc21`: the composite z-score in test [1] was 0.202; in test [2] it was -0.602; in test [3], -0.0894; in test [4] it was -0.264; in [5], -0.439; in test [6], 0.093. In addition, the composite z-score in test [7] was -0.0113; in [9], -0.366; in test [10] it was -0.264; in [11], 0.267; in [15] it was 0.41; in test [17], -0.113. Moreover, the composite z-score in test [18] is -0.308; in test [19], 0.183; in test [20], -0.145. Further, the z-score in test [8] is -0.356 (inactive); in test [12], -1.25 (inactive); in test [13], 0.0123 (inactive); in test [14] it was -0.198 (inactive); in test [16], -0.68 (inactive).

The values above are taken from PubChem BioAssay.
